Data reported in ChEMBL document CHEMBL1961873, “Compounds: GSK PKIS; Assays: Nanosyn kinase panel” (2012).

target: T1, Ephrin type-B receptor 4 (Homo sapiens) (UniProt P54760); conditions: at 0.1 µM
T1 sequence (whole entry): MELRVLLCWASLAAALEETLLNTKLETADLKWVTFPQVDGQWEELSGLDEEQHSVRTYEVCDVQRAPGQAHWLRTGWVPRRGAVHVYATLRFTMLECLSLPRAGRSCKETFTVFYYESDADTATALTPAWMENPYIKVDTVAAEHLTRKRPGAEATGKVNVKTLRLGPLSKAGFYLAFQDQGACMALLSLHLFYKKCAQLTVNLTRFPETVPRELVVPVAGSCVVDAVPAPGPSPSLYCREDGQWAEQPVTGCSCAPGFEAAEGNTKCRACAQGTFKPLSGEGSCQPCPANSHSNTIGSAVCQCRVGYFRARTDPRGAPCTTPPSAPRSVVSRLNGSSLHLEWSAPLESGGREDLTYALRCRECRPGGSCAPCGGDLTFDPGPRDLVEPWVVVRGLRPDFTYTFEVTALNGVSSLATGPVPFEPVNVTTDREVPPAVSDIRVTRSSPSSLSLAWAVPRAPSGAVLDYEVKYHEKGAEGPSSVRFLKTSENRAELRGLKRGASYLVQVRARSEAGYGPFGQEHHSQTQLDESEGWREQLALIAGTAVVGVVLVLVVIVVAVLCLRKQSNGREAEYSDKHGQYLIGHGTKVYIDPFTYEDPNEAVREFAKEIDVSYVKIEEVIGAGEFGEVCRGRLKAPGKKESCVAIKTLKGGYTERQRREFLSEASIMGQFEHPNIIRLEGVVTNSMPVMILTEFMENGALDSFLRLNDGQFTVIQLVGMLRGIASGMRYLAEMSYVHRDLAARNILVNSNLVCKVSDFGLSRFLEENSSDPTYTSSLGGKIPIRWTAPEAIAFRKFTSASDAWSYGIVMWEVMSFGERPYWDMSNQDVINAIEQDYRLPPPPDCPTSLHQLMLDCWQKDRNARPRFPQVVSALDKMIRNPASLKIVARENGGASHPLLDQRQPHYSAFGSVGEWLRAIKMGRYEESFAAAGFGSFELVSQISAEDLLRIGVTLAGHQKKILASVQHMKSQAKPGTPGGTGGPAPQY

| Compound | inhibition [%] |
| --- | --- |
| CCn1c(-c2nonc2N)nc2ccc(F)cc21 | 1.64 |
| [O-][S+]1CCN(Cc2ccc(-c3ccc4ncnc(Nc5ccc(OCc6ccccc6)c(Cl)c5)c4c3)o2)CC1 | -0.7 |
| N#Cc1cccc(Nc2nccc(-c3cnn4ncccc34)n2)c1 | 5.63 |
| CS(=O)(=O)CCNCc1nc(-c2ccc3ncnc(Nc4ccc(OCc5cccc(C(F)(F)F)c5)cc4)c3c2)cs1 | -1.44 |
| COC(=O)c1ccc2c(c1)C(=Cc1cc(Br)c(O)c(Br)c1)C(=O)N2 | 2.41 |
| NS(=O)(=O)c1cccc(-c2cc3ccncc3cc2OCc2ccccc2)c1 | 2.45 |
| COc1ccc(-c2nn3ncccc3c2-c2ccnc(Nc3cccc(C(F)(F)F)c3)n2)cc1 | 0.66 |
| Cc1cc(O)cc(C)c1/C=C/c1cncc(C(=O)N(C)C)c1 | 3.23 |
| COc1cc(/C=N/Nc2ncnc3c2cnn3C(C)C)ccc1O | 3.42 |
| CCOc1nccc2c1nc(-c1nonc1N)n2CC | 2.78 |
| Oc1cccc(-c2nc(-c3ccccc3)[nH]c2-c2ccncc2)c1 | 6.41 |
| Nc1nccc(C#Cc2cncnc2Nc2ccc(OCc3cccc(F)c3)c(Cl)c2)n1 | 1.01 |
| Cc1ccc2c(-c3ccnc(Nc4ccc5c(c4)OCCO5)n3)c(-c3ccc(C(F)(F)F)cc3)nn2n1 | -1.12 |
| CS(=O)(=O)Nc1cccc(-c2ccc3c(NC(=O)C4CC4)n[nH]c3c2)c1 | 0.62 |
| Cc1cc(-c2ccccn2)cc(C)c1/C=C/c1cncc(-c2nn[nH]n2)c1 | 1.86 |
| CN(C)CCCn1c(-c2nonc2N)nc2cnccc21 | 3.38 |
| Cc1cc(Cl)cc2c1NC(=O)C2=NNc1ccc(S(N)(=O)=O)cc1 | 1.3 |

| Compound | inhibition [%] |
| --- | --- |
| CN(c1ccc(NC(=O)Nc2ccc(OC(F)(F)F)cc2)cc1)c1ccnc(Nc2cccc(S(N)(=O)=O)c2)n1 | 1.79 |
| COc1cc2ncn(-c3cc(OCc4ccccc4S(C)(=O)=O)c(C#N)s3)c2cc1OC | 4.74 |
| Cc1ccc(O)cc1Nc1ccnc2ccc(S(C)(=O)=O)cc12 | 91.6 |
| CN1CCN(C(=O)c2ccc(NC(=O)Nc3ccc(N(C)c4ccnc(Nc5ccc(CS(C)(=O)=O)cc5)n4)cc3)cc2)CC1 | 2.21 |
| COC(=O)Nc1nc2cc(Oc3ccc(NC(=O)Nc4cccc(Br)c4)cc3)ccc2[nH]1 | 9.97 |
| NS(=O)(=O)c1ccc(N/N=C2\C(=O)Nc3ccc(Cl)cc32)cc1 | 1.05 |
| Cc1nc(-c2ccccc2)n2nc(NCCCN3CCOCC3)ncc12 | 1.32 |
| COc1cc(Nc2nccc(-c3cnn4ncccc34)n2)cc(OC)c1 | 2.69 |
| NS(=O)(=O)c1cccc(Nc2cc(-c3ccc(F)cc3)n[nH]2)c1 | 0.66 |
| COc1ccc2ncnc(Nc3ccc(OCc4ccccc4)cc3)c2c1 | 2.58 |
| Cc1ccc2c(c1)/C(=N/Nc1ccc(S(N)(=O)=O)cc1)C(=O)N2 | 0.65 |
| Cc1ccc(C(=O)NC2CC2)cc1-c1ccc2[nH]ncc2c1 | -2.42 |
| NS(=O)(=O)c1ccc(NC=C2C(=O)Nc3ccc4ncsc4c32)cc1 | 4.95 |
| CCS(=O)(=O)c1ccc(OC)c(Nc2ncc(-c3cccc(OC)c3)o2)c1 | 3.32 |
| c1ccc(Cc2nc3ccc(Nc4ncnc5ccccc45)cc3[nH]2)cc1 | 1.42 |
| NC(=O)c1cccc(Nc2nccc(Nc3cccc(F)c3)n2)c1 | -0.22 |
| CCCN1CCCC(c2ccc(Nc3nc(Nc4cc(F)ccc4C(N)=O)c4cc[nH]c4n3)c(OC)c2)C1 (stereo not drawn) | 2.18 |

target: T1, Ephrin type-B receptor 4 (Homo sapiens); conditions: at 1 µM

| Compound | inhibition [%] |
| --- | --- |
| CCn1c(-c2nonc2N)nc2ccc(F)cc21 | 1.12 |
| [O-][S+]1CCN(Cc2ccc(-c3ccc4ncnc(Nc5ccc(OCc6ccccc6)c(Cl)c5)c4c3)o2)CC1 | -0.05 |
| N#Cc1cccc(Nc2nccc(-c3cnn4ncccc34)n2)c1 | 22.5 |
| CS(=O)(=O)CCNCc1nc(-c2ccc3ncnc(Nc4ccc(OCc5cccc(C(F)(F)F)c5)cc4)c3c2)cs1 | 2.09 |
| COC(=O)c1ccc2c(c1)C(=Cc1cc(Br)c(O)c(Br)c1)C(=O)N2 | 3.68 |
| NS(=O)(=O)c1cccc(-c2cc3ccncc3cc2OCc2ccccc2)c1 | 2.84 |
| COc1ccc(-c2nn3ncccc3c2-c2ccnc(Nc3cccc(C(F)(F)F)c3)n2)cc1 | 5.01 |
| Cc1cc(O)cc(C)c1/C=C/c1cncc(C(=O)N(C)C)c1 | 7.53 |
| COc1cc(/C=N/Nc2ncnc3c2cnn3C(C)C)ccc1O | 21.4 |
| CCOc1nccc2c1nc(-c1nonc1N)n2CC | 0.5 |
| Oc1cccc(-c2nc(-c3ccccc3)[nH]c2-c2ccncc2)c1 | 9.99 |
| Nc1nccc(C#Cc2cncnc2Nc2ccc(OCc3cccc(F)c3)c(Cl)c2)n1 | 2.68 |
| Cc1ccc2c(-c3ccnc(Nc4ccc5c(c4)OCCO5)n3)c(-c3ccc(C(F)(F)F)cc3)nn2n1 | 1.46 |
| CS(=O)(=O)Nc1cccc(-c2ccc3c(NC(=O)C4CC4)n[nH]c3c2)c1 | 0.5 |
| Cc1cc(-c2ccccn2)cc(C)c1/C=C/c1cncc(-c2nn[nH]n2)c1 | 4.98 |
| CN(C)CCCn1c(-c2nonc2N)nc2cnccc21 | 2.2 |
| Cc1cc(Cl)cc2c1NC(=O)C2=NNc1ccc(S(N)(=O)=O)cc1 | 1.46 |

| Compound | inhibition [%] |
| --- | --- |
| CN(c1ccc(NC(=O)Nc2ccc(OC(F)(F)F)cc2)cc1)c1ccnc(Nc2cccc(S(N)(=O)=O)c2)n1 | 30.7 |
| COc1cc2ncn(-c3cc(OCc4ccccc4S(C)(=O)=O)c(C#N)s3)c2cc1OC | 17.1 |
| Cc1ccc(O)cc1Nc1ccnc2ccc(S(C)(=O)=O)cc12 | 95.6 |
| CN1CCN(C(=O)c2ccc(NC(=O)Nc3ccc(N(C)c4ccnc(Nc5ccc(CS(C)(=O)=O)cc5)n4)cc3)cc2)CC1 | 11 |
| COC(=O)Nc1nc2cc(Oc3ccc(NC(=O)Nc4cccc(Br)c4)cc3)ccc2[nH]1 | 26 |
| NS(=O)(=O)c1ccc(N/N=C2\C(=O)Nc3ccc(Cl)cc32)cc1 | 2.86 |
| Cc1nc(-c2ccccc2)n2nc(NCCCN3CCOCC3)ncc12 | 4.69 |
| COc1cc(Nc2nccc(-c3cnn4ncccc34)n2)cc(OC)c1 | 25.6 |
| NS(=O)(=O)c1cccc(Nc2cc(-c3ccc(F)cc3)n[nH]2)c1 | 3.57 |
| COc1ccc2ncnc(Nc3ccc(OCc4ccccc4)cc3)c2c1 | 0.41 |
| Cc1ccc2c(c1)/C(=N/Nc1ccc(S(N)(=O)=O)cc1)C(=O)N2 | 0.71 |
| Cc1ccc(C(=O)NC2CC2)cc1-c1ccc2[nH]ncc2c1 | -0.31 |
| NS(=O)(=O)c1ccc(NC=C2C(=O)Nc3ccc4ncsc4c32)cc1 | 12.2 |
| CCS(=O)(=O)c1ccc(OC)c(Nc2ncc(-c3cccc(OC)c3)o2)c1 | 11.9 |
| c1ccc(Cc2nc3ccc(Nc4ncnc5ccccc45)cc3[nH]2)cc1 | 1.8 |
| NC(=O)c1cccc(Nc2nccc(Nc3cccc(F)c3)n2)c1 | 5.23 |
| CCCN1CCCC(c2ccc(Nc3nc(Nc4cc(F)ccc4C(N)=O)c4cc[nH]c4n3)c(OC)c2)C1 (stereo not drawn) | 4.67 |
